Hits are enriched below; roughly 3.4% of the tested compounds scored in any of these assays.
TEAD-YAP block: TEAD-YAP interaction inhibition; hit rate 1.4% among 640,000; HEK-TIYL cells, TEAD-Gal4/YAP UAS-luciferase luminescence; inhibition, % at 9.12 µM; AID 1259422; in the data active = inhibition above about 32%;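 note: 0% = median of test compound wells and 100% = reference inhibitor wells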
FBW7 activator: human FBW7 E3 ligase activation, primary screen; AlphaScreen FBW7–phospho-cyclin E peptide binding, activator screen; hit rate 0.13% among 650,000; Q969H0; normalized activity (activation), % at 26.1 µM; in the data active = normalized activity above about 1.9%;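 note: purified mutant Fbw7 with reduced substrate affinity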
MITF primary: inhibitors of human MITF; hit rate 0.91% among 650,000; AID 1259374; inhibition, % at 2.6 µM; O75030; AlphaScreen MITF homodimerization, bead proximity signal; in the data active = inhibition above about 50%;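 note: 0% = vehicle wells with protein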
Target sequence (O75030 whole entry, looked up): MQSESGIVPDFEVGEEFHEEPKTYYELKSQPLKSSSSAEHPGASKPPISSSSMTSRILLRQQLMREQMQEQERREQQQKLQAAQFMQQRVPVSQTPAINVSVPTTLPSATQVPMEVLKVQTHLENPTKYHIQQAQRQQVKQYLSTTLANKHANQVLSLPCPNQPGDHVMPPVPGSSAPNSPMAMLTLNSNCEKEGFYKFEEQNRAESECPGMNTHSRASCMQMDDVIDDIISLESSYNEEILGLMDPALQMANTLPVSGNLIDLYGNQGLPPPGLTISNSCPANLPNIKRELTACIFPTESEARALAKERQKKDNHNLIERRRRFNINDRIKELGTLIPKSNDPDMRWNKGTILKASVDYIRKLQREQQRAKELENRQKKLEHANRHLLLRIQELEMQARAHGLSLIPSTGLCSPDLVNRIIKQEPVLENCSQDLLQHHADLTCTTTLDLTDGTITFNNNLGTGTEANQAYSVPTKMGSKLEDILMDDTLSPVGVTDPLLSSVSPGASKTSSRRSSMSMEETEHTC
GPR151 ag: human GPR151 activation; Q8TDV0; PathHunter beta-arrestin GPR151 cells, luminescence; activation, % at 11.2 µM; hit rate 1% among 650,000; AID 1508602; in the data active = activation above about 4.9%;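 note: 0% = median of compound wells and 100% = cells with positive control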
GPR151 confirm: human GPR151 activation, confirmation screen; 6,700 tested, under 10 active; GPR151 PathHunter beta-arrestin cells, luminescence, 90 min; % of EA-reagent control over plate median; AID 1508609; shares compounds with GPR151 ag; activation, % at 11.2 µM;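 active = mean percent activation across replicates above the confirmation screen cutoff of 4.91%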
GPR119 counter: activates human GPR119 in a GPR151 counter-screen | shares compounds with GPR151 ag | activation, % at 11.2 µM | AID 1508611 | GPR119 PathHunter beta-arrestin cells, luminescence, 90 min; 0 = compound-well median, 100 = enzyme-acceptor control | hit rate 0.3% among 6,700;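 active = mean percent activation in the counterscreen above 29.09%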;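 note: counterscreen on off-target GPR119 to flag nonselective hits from the GPR151 activator screen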
The depositor's hits bear a star; . = no result given; ! = not active in a repeat.

SMILES | TEAD-YAP block | FBW7 activator | MITF primary | GPR151 ag | GPR151 confirm | GPR119 counter
Cc1ccc(S(=O)(=O)N(CC(=O)N2CCOCC2)c2ccc(Cl)c(Cl)c2)cc1 | -5.7 | 0.0 | -4.0 | 1.5 | . | .
Cc1cccc(NC(=O)c2nc[nH]c2C(=O)Nc2cccc(C)c2)c1 | -3.7 | -0.2 | 3.7 | 6.6* | 1.3 | 7.4
CC(=O)Nc1ccc(NC(=O)c2oc3cc(C)c(C)cc3c2C)cc1 | -10.2 | -0.1 | 1.3 | 23.0* | 0.1 | -0.3
COc1ccc(NC(=O)C(=O)N2CCCCC2)cc1Cl | -44.7 | 0.6 | 9.8 | -3.3 | . | .
Cc1csc(C(C#N)C2=NS(=O)(=O)c3ccccc32)n1 (stereo not given) | -19.0 | 0.1 | 0.5 | -0.2 | . | .
COc1cc(SC#N)ccc1N=Cc1c(O)n(-c2ccc(Cl)cc2)c(=O)[nH]c1=O | 7.1 | -0.4 | 3.3 | 1.0 | . | .
CSc1ccc(S(=O)(=O)Nc2ccc(S(=O)(=O)N3CCOCC3)cc2)cc1 | -2.0 | -0.1 | -0.4 | 5.8* | 0.1 | 3.6
CC(C)CNC(=O)Cn1nnc2ccccc2c1=O | -8.8 | -0.1 | -2.1 | 7.7* | 0.3 | 2.4
CC1CCCCN1Cc1c(C#N)c2ccccc2n1C (stereo not given) | -1.1 | -0.3 | -13.5 | 2.5 | . | .
O=C(CSc1ncnc2c1nnn2Cc1ccccc1F)Nc1ccccc1 | 13.1 | 1.1 | 8.3 | 1.2 | . | .
CCOC(=O)c1c(C)[nH]c(C(=O)C(C)Nc2cc(NC(C)=O)ccc2OC)c1C (stereo not given) | 1.4 | -0.1 | 0.9 | -1.8 | . | .
c1csc(-c2[nH]ncc2CNC2CCCCC2)c1 | 2.8 | -0.1 | -2.6 | 5.1* | -1.4 | -16.5
C=CCNC(=O)C(C)N(c1ccccc1)S(C)(=O)=O (stereo not given) | -2.2 | 0.7 | -0.5 | 8.2* | -0.7 | -10.2
Cc1cc(C)cc(C(=O)Nc2c3c(nn2-c2ccc(F)cc2)CSC3)c1 | 17.5 | 0.2 | 2.1 | 1.3 | . | .
O=C(Cc1ccccc1)Nc1cnn(-c2cccc(C(=O)Nc3cccc(CN4CCOCC4)c3)c2)c1 | 4.0 | -0.1 | -6.8 | 5.2* | -0.4 | -1.9
CC(CP(=O)(Cc1ccccc1)Cc1ccccc1)C(=O)O (stereo not given) | 5.7 | 0.0 | 2.0 | 0.8 | . | .
CCOc1ccc(CN2CCN(C(=O)c3c(OC)cccc3OC)CC2)cc1 | 25.3 | -0.2 | 32.8 | -1.3 | . | .
O=C/C(=C\Nn1cnnc1)c1nc2ccccc2o1 | 2.3 | -0.2 | 12.9 | 15.1* | -0.3 | -6.6
COc1ccc2c(CNCCC3=CCCCC3)c(C(=O)O)[nH]c2c1 | 4.9 | 0.1 | 1.1 | 0.6 | . | .
O=c1c2cc3c(=O)n(-c4ccc(Cl)c(Cl)c4)c(=O)c3cc2c(=O)n1-c1ccc(Cl)c(Cl)c1 | 3.0 | -0.1 | 0.0 | 1.3 | . | .
COc1cc(C=O)ccc1Oc1nc2ccccc2n2cnnc12 | 1.0 | 0.0 | 9.2 | 5.8* | 0.9 | 14.6
CCC(=O)Nc1nnc(SCC(=O)Nc2ccc(Cl)c(Cl)c2)s1 | 3.5 | 0.3 | 3.4 | 8.9* | 0.0 | 6.2
Cc1ccc(N(C(C)C(=O)NC2CCCCCC2)S(C)(=O)=O)cc1C (stereo not given) | 4.3 | -0.1 | 5.0 | 0.1 | . | .
CCC(=O)NCCSc1ncc(-c2ccccc2)[nH]1 | -13.8 | 0.3 | 5.4 | 5.2* | -0.8 | -2.4
COc1ccc(/C=C2\C=C(c3ccccc3)OC2=O)cc1OC(C)=O | -14.9 | 0.0 | 10.8 | 0.4 | . | .
SMILES | TEAD-YAP block | FBW7 activator | MITF primary | GPR151 ag | GPR151 confirm | GPR119 counter
CC(=O)NC1C(Oc2cc(C)ccc2C)OC2COC(C)(C)OC2C1O (stereo not given) | -4.1 | -0.3 | 3.5 | 12.8* | 1.1 | 6.7
CCOc1ccc(C(=O)NC(=S)Nc2cccnc2)cc1Cl | -1.4 | 0.2 | -11.8 | 7.1* | 0.9 | 15.5
C/C(=N\NC(=O)c1ccc(N2CCCC2=O)cc1)c1ccccn1 | -1.3 | -0.2 | -14.1 | 9.1* | 0.6 | 9.1
CCN1C(=O)/C(=C2/C=Cc3ccccc3N2CC)S/C1=N\c1ncn[nH]1 | -20.6 | -0.4 | 13.7 | 0.2 | . | .
COc1ccc(CNCc2ccccc2)cc1OC | 2.4 | -0.3 | -9.0 | 0.9 | . | .
O=c1cc(N2CCOCC2)oc2c(-c3ccccc3)cccc12 | -6.7 | 0.1 | 4.6 | 5.4*! | -0.3 | -5.8

High-throughput results from PubChem BioAssay.
